Assay outcomes as filed in PubChem BioAssay.
PV pol inh: poliovirus RNA polymerase inhibition; hit rate 0.66% among 150,000; poliovirus polymerase elongation, fluorescence polarization; hits give low values; % elongation, % (compound at 16.7 µg/mL); in the data active means % elongation below about 90%
AID504770: E. coli YBA685 growth inhibition, screen for V. cholerae RctB inhibitors; hit rate 0.27% among 130,000; z-score (concentration not given with the values); E. coli YBA685 rctB-dependent plasmid, OD600 growth, 3 h; hits give low values; AID 504770; in the data active means z-score below about -2, passing the limit was not always enough
MbtI inh: blocks the Mycobacterium tuberculosis siderophore enzyme MbtI; P9WFX0; inhibition, % (concentration not given with the values); purified MbtI enzyme, fluorescence intensity read-out; hit rate 0.89% among 100,000; AID 493033; in the data active means inhibition mostly above about 56%, no sharp cut-off; inactive means mostly below about 77%
MenB inh: Mtb MenB enzyme inhibition. hit rate 0.43% among 100,000. AID 540299. MenB enzyme assay, absorbance read-out. inhibition, % (test concentration not listed). P9WNP5; in the data active means inhibition above about 21%, passing the limit was not always enough
Target sequence (P9WNP5 whole entry, looked up): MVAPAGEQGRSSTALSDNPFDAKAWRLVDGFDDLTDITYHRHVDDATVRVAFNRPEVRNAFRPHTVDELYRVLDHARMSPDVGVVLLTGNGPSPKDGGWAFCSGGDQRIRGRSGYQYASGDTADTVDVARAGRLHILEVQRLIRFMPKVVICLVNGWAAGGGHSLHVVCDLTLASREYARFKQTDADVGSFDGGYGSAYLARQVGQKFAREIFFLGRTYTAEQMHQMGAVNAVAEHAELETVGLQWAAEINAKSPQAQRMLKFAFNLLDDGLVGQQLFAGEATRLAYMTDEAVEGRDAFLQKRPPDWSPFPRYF
* hit, by the source's call. Compounds with a hit are over-represented: about 1.4% of the library has one in this group of screens.

How did CO[C@@H]1[C@H](OC(N)=O)C(O)[C@H](Oc2ccc3c(O)c(NC(=O)c4ccc(O)c(CC=C(C)C)c4)c(=O)oc3c2C)OC1(C)C (stereo partly specified) do in these assays?
PV pol inh: 101*; MbtI inh: -4; MenB inh: -7

Results for c1nc2c3sc4nc(N5CCOCC5)c5c(c4c3ncn2n1)CCC5 ?
PV pol inh: 100; AID504770: 1.4; MbtI inh: 1; MenB inh: 28*

What do the screens show for `Cn1c(CNc2ccc(Cl)cc2)nnc1SCc1ccc(Cl)cc1`?
PV pol inh: 102; AID504770: 0.2; MbtI inh: -2; MenB inh: -51

What do the screens show for `CC1CCC2(CC1)NC(=O)N(NC(=S)NCc1ccc3c(c1)OCO3)C2=O` (stereo unspecified)?
PV pol inh: 103; AID504770: 2.2; MbtI inh: 67*; MenB inh: -29

How did Cn1cc(NC(=O)NCc2ccccn2)c2ccccc2c1=O do in these assays?
PV pol inh: 99; AID504770: -2*; MbtI inh: -17; MenB inh: -18

Results for O=C(Nc1ccccc1)c1cc2c(=O)n3ccccc3nc2s1 ?
PV pol inh: 102; AID504770: 1.4; MbtI inh: -7; MenB inh: -4

Results for NN=C(c1ccccc1)c1ccccc1 ?
PV pol inh: 101; AID504770: -0.75; MbtI inh: 19; MenB inh: 1

How did COc1cccc(N2CC(NC(=O)/C=C\c3ccc4c(c3)OCO4)CC2=O)c1 (stereo unspecified) do in these assays?
PV pol inh: 81*

What do the screens show for `c1ccc(-c2nnc3sc(-c4ccc5c(c4)OCO5)nn23)cc1`?
PV pol inh: 100; AID504770: 0.8; MbtI inh: 77; MenB inh: -29

Results for O=C(O)CCSC1CC(=O)N(c2ccc(F)cc2)C1=O (stereo unspecified) ?
PV pol inh: 100; AID504770: -0.15; MbtI inh: -3; MenB inh: 4

How did CCOC(=O)c1c(NC(=O)c2ccc(S(=O)(=O)N3CCC(C)CC3)cc2)sc2c1CCN(C)C2 do in these assays?
PV pol inh: 90*

Results for CC1=C(c2ccc(Cl)cc2)S(=O)(=O)N=C1N1CCC(C(=O)NCc2ccccc2F)CC1 ?
PV pol inh: 101

Results for O=C1N/C(=N\Nc2ccccc2)S/C1=C\c1ccccc1 ?
PV pol inh: 108; AID504770: -0.45; MbtI inh: 80*; MenB inh: -36

What do the screens show for `Cc1ccc(OC(=O)c2cccnc2)cc1`?
PV pol inh: 102; AID504770: 1.7; MbtI inh: 2; MenB inh: 52*

What do the screens show for `O=C1C(c2c(O)n(-c3cc(Cl)cc(Cl)c3)[nH]c2=O)=Nc2ccccc21`?
PV pol inh: 103; AID504770: 1.2; MbtI inh: 84*; MenB inh: 3

How did Cc1cc(C(=O)NN2C3CSC2CS3)no1 do in these assays?
PV pol inh: 99; AID504770: -0.25; MbtI inh: -4; MenB inh: 75*

What do the screens show for `Cc1ccnc(NS(=O)(=O)c2ccc(NC(=O)c3ccc(C)c(C)c3)cc2)n1`?
PV pol inh: 107

How did CCNC(=S)NCc1ccc2c(c1)OCO2 do in these assays?
PV pol inh: 106; AID504770: -1.4; MbtI inh: -9; MenB inh: -26

Results for C/C(=C(/C#N)C(N)=O)c1ccccc1 ?
AID504770: -0.8

What do the screens show for `O=C(O)CCCC(=O)Nc1cccc(NC(=O)c2ccco2)c1`?
PV pol inh: 104; AID504770: 0; MenB inh: -7

What do the screens show for `CN(C)c1cccc(N(C)C)c1CNC(=O)c1ccc(Cl)cc1`?
AID504770: -0.65

Results for CC(C)C(=O)Nc1sccc1C#N ?
AID504770: -0.25

How did NNc1ccc(Cl)c(Cl)c1 do in these assays?
PV pol inh: 96; AID504770: -3.6*; MbtI inh: -3

How did NC(=O)/C=C/C(=O)Nc1ccccc1Cl do in these assays?
PV pol inh: 101; AID504770: 0.25; MbtI inh: 100*; MenB inh: -60

How did COc1ccc2c(Cl)c(C(=O)Oc3ccccc3Cl)sc2c1 do in these assays?
PV pol inh: 101; AID504770: 0.85; MenB inh: -10

How did CCc1ccccc1NC(=O)CN1CCN(Cc2ccccc2C)S1(=O)=O do in these assays?
PV pol inh: 102; AID504770: -3.5*; MbtI inh: 3; MenB inh: -15

What do the screens show for `COc1ccc(C2C(=O)c3ccccc3C2=O)cc1`?
PV pol inh: 100; AID504770: -0.5; MbtI inh: 3; MenB inh: 5
